In PubChem BioAssay (NCATS):
Records with an inconclusive call do not appear. Active and inactive are the calls of the source. Unless noted, calls follow the shape of the dose curve; as a rule, active = well fitted curve in the direction sought with a large enough effect; inconclusive = small, poorly fitted or top-dose-only effect, or another doubt; inactive = no such curve, though single readings can be large; an effect the other way counts as inactive or inconclusive.

Columns and labels:
[1] = qHTS assay for small molecule disruptors of the mitochondrial membrane potential - 1 hr assay (AID 651754; calls by dose curve; also: % is scaled to controls: 0 for no effect and ±100 for the full control effect; nearly all actives have a fitted effect of over 35% in size)
Procedure, shortened: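 Loss of mitochondrial potential shifts the cationic dye from red mitochondrial aggregates to green cytoplasmic monomers. Cells (HepG2) are treated with compound for 1 hr before a 30 min dye incubation at 37C.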

[2] = target: Tumor necrosis factor (Homo sapiens) (UniProt P01375); experiment: qHTS assay to identify small molecules that stimulate Tumor Necrosis Factor-alpha (TNF-alpha) secretion (AID 651757; active = well fitted curve in the direction sought with a large enough effect in the signal ratio; the % refers to the signal ratio; also: 0% is about no effect)
Procedure, shortened: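 Human monocytic THP-1 cells are plated, treated with compound and held at 37 C for 17 hrs. Labeled anti-TNF-alpha antibody mixture is then added; after 3 hr at room temperature, TR-FRET signal reports secreted TNF-alpha.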

[3] = qHTS assay to identify small molecules that stimulate interleukin-8 (IL-8) secretion (AID 651758; active = well fitted activation curve with a large enough effect in the signal ratio; the % refers to the signal ratio; also: 0% is about no effect)
Procedure, shortened: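 Quantitative HTS in THP-1 monocytic cells at 2000 cells per well, with 16 hrs compound incubation at 37 C. IL-8 in the medium was then quantified by HTRF immunoassay, read after 1-3 hrs at room temperature.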

[4] = qHTS assay for environmental chemicals that activate the Aryl hydrocarbon Receptor (AhR) signaling pathway (AID 651777); conditions: 1A2-DRE human hepatoma cells, luciferase, 24 h; activation: stronger effect = higher value; also: % of control where 0% means no effect; nearly all actives have a fitted effect of over 15% in size
Procedure, shortened: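 1A2-DRE human hepatoma reporter line; 1,200 cells/well; cmpd or DMSO 24 h, 37 C/5% CO2; One-Glo 30 min RT; luciferase lum.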

[5] = target: Peroxisome proliferator-activated receptor alpha (Homo sapiens) (UniProt Q07869); experiment: qHTS assay for small molecule agonists of the peroxisome proliferator-activated receptor alpha (PPARalpha) signaling pathway (AID 651778); conditions: PathHunter PPARalpha complementation, chemiluminescence, 6 h; stronger effect = higher value; also: % of control where 0% means no effect
Procedure, shortened: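 Cells plated at 2,000/well and held overnight at 37 C, 5% CO2, then compound added by pin tool for 6 hr; after PathHunter detection reagent and 60 min at room temperature, chemiluminescence from enzyme complementation was read.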

[6] = qHTS assay for small molecule agonists of the antioxidant response element (ARE) signaling pathway measured by Nrf2-dependant transcriptional activity (AID 720636; active = well fitted curve in the direction sought with a large enough effect in the repeat runs; an effect the other way counts as inactive or inconclusive;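 also: HepG2 cells with an ARE-driven luciferase reporter; % of control where 0% means no effect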)
Procedure, shortened: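 Cells: ARE-luc HepG2 with Nrf2-responsive luciferase. Medium contained 1% dialyzed FBS. Compound exposure lasted 16 hr at 37 C and 5% CO2, followed by ONE-Glo luciferase detection.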

[7] = qHTS assay for small molecule antagonists of the retinoid-related orphan receptor gamma (ROR-gamma) signaling pathway - cell viability counter screen (AID 720652; active = well fitted curve in the direction sought with a large enough effect in the repeat runs; an effect the other way counts as inactive or inconclusive;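 also: CHO reporter cells with doxycycline-induced ROR-gamma expression; series mostly up to about 92 µM; compound exposure lasted 16 hr before ATP read; % is scaled to controls: 0 for no effect and ±100 for the full control effect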)
Procedure, shortened: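 Steps: seed CHO cells bearing TET-inducible ROR and ROR response element-luciferase; rest 5 hr at 37 C; add compound, then doxycycline; incubate 16 hr; add CellTiter-Glo and read luminescence as ATP-based viability.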

[8] = qHTS assay for small molecule agonists of the antioxidant response element (ARE) signaling pathway measured by Nrf2-dependant transcriptional activity - cell viability counter screen (AID 720653; active = well fitted curve in the direction sought with a large enough effect in the repeat runs; an effect the other way counts as inactive or inconclusive; also: % is scaled to controls: 0 for no effect and ±100 for the full control effect); conditions: ARE-bla HepG2 viability, CellTiter-Glo ATP luminescence, 16 h; stronger effect = lower value
Procedure, shortened: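 ARE-bla HepG2 cells (2,000/well) rested 5 hrs at 37C/5% CO2, then exposed to compounds in DMSO for 16 hrs. Viability was read in the same wells as intracellular ATP by luminescence, 30 min at room temperature after reagent addition.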

[9] = qHTS assay for cell viability of HEK293 cells (AID 743288); conditions: ATP luminescence (CellTiter-Glo), 18 h, stronger effect = lower value; also: % is scaled to controls: 0 for no effect and ±100 for the full control effect; nearly all actives have a fitted effect of over 50% in size
Procedure, shortened: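 Steps: plate 2,000 parental HEK293 cells per well; incubate ≥5 h, 37 C; add compounds in DMSO; incubate 18 h, 37 C; add CellTiter-Glo; wait 30 min at room temperature; read luminescence.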

[10] = qHTS assay for cell viability of the p53RE-bla HCT-116 cell line (AID 743292); also: % is scaled to controls: 0 for no effect and ±100 for the full control effect; nearly all actives have a fitted effect of over 55% in size
Procedure, shortened: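 HCT-116 p53RE-bla cells seeded 4,000/well; 5 h at 37 C; compound (DMSO) added; 16 h at 37 C; CellTiter-Glo added, 30 min RT; luminescence read.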

[11] = target: Nuclear receptor subfamily 1 group I member 2 (Rattus norvegicus) (UniProt Q9R1A7); experiment: qHTS assay for small molecule activators of the rat pregnane X receptor (rPXR) signaling pathway (AID 651751; call rule not given here; also: 0% is about no effect); conditions: rPXR reporter cells, luciferase (One-Glo), 24 h
[12] = qHTS assay for small molecule activators of the human pregnane X receptor (PXR) signaling pathway (AID 720659; call rule not given here; also: 0% is about no effect)
[13] = target: Nuclear receptor ROR-gamma (Homo sapiens) (UniProt P51449); experiment: qHTS assay for small molecule antagonists of the retinoid-related orphan receptor gamma (ROR-gamma) signaling pathway (AID 651802);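 also: CHO cells with doxycycline-induced ROR-gamma expression; series mostly up to about 92 µM; % is scaled to controls: 0 for no effect and ±100 for the full control effect; nearly all actives have a fitted effect of over 60% in size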
Procedure, shortened: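 Steps: cells dispensed; compound or DMSO transferred by pin tool; doxycycline added to induce the ROR response element-driven luciferase; plates held 16hr at 37C; ONE-Glo added and luminescence measured.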

[14] = qHTS assay for small molecule disruptors of the mitochondrial membrane potential - 5 hr assay (AID 651755; calls by dose curve; also: % is scaled to controls: 0 for no effect and ±100 for the full control effect; nearly all actives have a fitted effect of over 40% in size)
Procedure, shortened: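 Seed HepG2 overnight, add compound, incubate 5 hr at 37C and 5% CO2, stain 30 min with Mito-MPS, then measure monomer (490/535 nm) and aggregate (540/590 nm) fluorescence.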

Chain of Tumor necrosis factor (Homo sapiens) (P01375 whole entry, looked up): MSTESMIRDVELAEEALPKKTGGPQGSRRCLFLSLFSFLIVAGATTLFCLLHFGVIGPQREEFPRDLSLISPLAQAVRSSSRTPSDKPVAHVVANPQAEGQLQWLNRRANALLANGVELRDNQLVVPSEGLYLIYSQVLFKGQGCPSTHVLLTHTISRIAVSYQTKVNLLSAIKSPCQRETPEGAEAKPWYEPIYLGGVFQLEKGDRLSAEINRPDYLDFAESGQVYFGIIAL
Chain of Peroxisome proliferator-activated receptor alpha (Homo sapiens) (Q07869 whole entry, looked up): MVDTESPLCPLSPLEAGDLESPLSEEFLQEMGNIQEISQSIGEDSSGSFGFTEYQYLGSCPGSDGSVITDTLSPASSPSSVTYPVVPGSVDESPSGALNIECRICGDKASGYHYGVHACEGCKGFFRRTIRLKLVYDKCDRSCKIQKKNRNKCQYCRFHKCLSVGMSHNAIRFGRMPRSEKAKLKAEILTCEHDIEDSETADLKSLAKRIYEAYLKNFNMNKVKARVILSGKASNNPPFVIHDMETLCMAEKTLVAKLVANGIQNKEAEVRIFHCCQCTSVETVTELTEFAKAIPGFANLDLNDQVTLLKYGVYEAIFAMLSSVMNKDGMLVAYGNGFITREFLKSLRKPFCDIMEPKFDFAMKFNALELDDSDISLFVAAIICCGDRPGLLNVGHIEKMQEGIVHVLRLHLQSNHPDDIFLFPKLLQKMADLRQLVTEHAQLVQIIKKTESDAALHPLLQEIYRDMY
Chain of Nuclear receptor ROR-gamma (Homo sapiens) (P51449 whole entry, looked up): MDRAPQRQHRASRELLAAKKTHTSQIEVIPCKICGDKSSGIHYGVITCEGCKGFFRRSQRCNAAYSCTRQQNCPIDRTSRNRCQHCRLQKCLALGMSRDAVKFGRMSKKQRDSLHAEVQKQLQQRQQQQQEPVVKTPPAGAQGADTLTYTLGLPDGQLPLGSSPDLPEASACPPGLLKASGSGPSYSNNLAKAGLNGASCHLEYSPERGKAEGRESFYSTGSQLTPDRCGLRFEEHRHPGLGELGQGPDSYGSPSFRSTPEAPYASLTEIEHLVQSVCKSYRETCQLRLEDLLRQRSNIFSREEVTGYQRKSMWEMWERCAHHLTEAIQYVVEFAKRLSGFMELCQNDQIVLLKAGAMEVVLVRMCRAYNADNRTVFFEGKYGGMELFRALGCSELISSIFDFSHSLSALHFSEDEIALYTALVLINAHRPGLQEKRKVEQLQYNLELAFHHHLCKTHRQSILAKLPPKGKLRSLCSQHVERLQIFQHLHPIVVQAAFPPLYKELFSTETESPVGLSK
Chain of Nuclear receptor subfamily 1 group I member 2 (Rattus norvegicus) (Q9R1A7 whole entry, looked up): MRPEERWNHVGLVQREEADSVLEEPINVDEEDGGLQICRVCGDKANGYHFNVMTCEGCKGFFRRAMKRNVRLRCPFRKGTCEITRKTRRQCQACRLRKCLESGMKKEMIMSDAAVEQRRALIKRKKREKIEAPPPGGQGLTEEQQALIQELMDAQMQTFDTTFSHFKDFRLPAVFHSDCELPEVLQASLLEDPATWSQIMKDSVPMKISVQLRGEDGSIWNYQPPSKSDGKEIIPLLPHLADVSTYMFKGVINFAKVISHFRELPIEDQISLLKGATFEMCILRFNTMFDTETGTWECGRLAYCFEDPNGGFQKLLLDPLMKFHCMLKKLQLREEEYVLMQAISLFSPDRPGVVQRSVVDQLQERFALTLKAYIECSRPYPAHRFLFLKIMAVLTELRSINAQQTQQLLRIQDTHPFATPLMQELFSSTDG

Cc1cc(C(=O)O)ccc1[N+](=O)[O-]
inactive: Potency [1] | Potency [2] | Potency [3] | activation [4] 1.35% | max response [5] -0.276% | outcome [6] | Potency [7] | max response [8] -1.45% | max response [9] -12% | Potency [10] | max response [11] -5.59% | outcome [12]

Nc1cccc([N+](=O)[O-])c1
inactive: Potency [1] | Potency [2] | Potency [3] | activation [4] 0.683% | max response [5] -2.36% | Potency [13] | outcome [6] | Potency [7] | max response [8] 11.8% | max response [9] -2.77% | Potency [10] | max response [11] -4.93% | outcome [12]

Cc1ccc(Cl)cc1
inactive: Potency [1] | Potency [14] | Potency [2] | activation [4] -0.186% | Potency [13] | outcome [6] | max response [8] 4.9% | max response [9] -4.66% | Potency [10] | max response [11] -4.31% | outcome [12]

CCCCC(C=O)CC (stereo unspecified)
inactive: Potency [1] | Potency [14] | Potency [2] | activation [4] 0.316% | Potency [13] | outcome [6] | Potency [7] | max response [8] 4.13% | max response [9] -9.34% | Potency [10] | max response [11] -0.0559% | outcome [12]

O=C(Cl)c1cccc([N+](=O)[O-])c1
inactive: Potency [1] | Potency [14] | Potency [2] | Potency [13] | outcome [6] | Potency [7] | max response [8] -1.32% | max response [9] -15.1% | Potency [10] | max response [11] -6.23% | outcome [12]

O=C(O)/C=C/C(=O)O
inactive: Potency [1] | Potency [14] | Potency [2] | max response [5] -1.33% | Potency [13] | outcome [6] | max response [8] 17.2% | max response [9] -0.445% | Potency [10] | max response [11] 2.11% | outcome [12]

CSc1ccc(C=O)cc1
inactive: Potency [1] | Potency [14] | activation [4] 0.018% | max response [5] -3.7% | Potency [13] | outcome [6] | Potency [7] | max response [8] -8.76% | max response [9] 8.71% | Potency [10] | max response [11] 9.01% | outcome [12]

CCCCC(CC)CNCC(CC)CCCC (stereo unspecified)
inactive: Potency [1] | Potency [14] | Potency [2] | max response [5] -0.499% | Potency [13] | outcome [6] | Potency [7] | max response [8] 3.58% | max response [9] -4.58% | Potency [10] | max response [11] -1.1% | outcome [12]

Cc1ccc(C)cc1
inactive: Potency [1] | Potency [2] | Potency [3] | activation [4] 0.01% | max response [5] -4.74% | Potency [13] | outcome [6] | Potency [7] | max response [8] -7.71% | max response [9] -11.4% | Potency [10] | max response [11] 0.288% | outcome [12]

Cc1cc(C)c(N)cc1C
inactive: Potency [1] | Potency [2] | activation [4] 1.62% | max response [5] -4.75% | outcome [6] | Potency [7] | max response [8] 7.8% | max response [9] -5.87% | Potency [10] | max response [11] 3.48% | outcome [12]

CCN(CC)c1cccc(O)c1
inactive: Potency [1] | activation [4] 4.44% | max response [5] -5.23% | Potency [13] | outcome [6] | Potency [7] | max response [8] 5.34% | max response [9] -2.87% | Potency [10] | max response [11] 3.46%

CNc1ccccc1
inactive: Potency [14] | Potency [2] | Potency [3] | activation [4] 1.11% | Potency [13] | outcome [6] | max response [8] -0.57% | max response [9] -6.52% | Potency [10] | max response [11] 4.02% | outcome [12]

CCCOCC(C)OCC(C)O (stereo unspecified)
inactive: Potency [1] | Potency [2] | activation [4] -2.16% | max response [5] -1.53% | Potency [13] | outcome [6] | Potency [7] | max response [8] -10.5% | max response [9] -8.35% | Potency [10] | max response [11] -1.49% | outcome [12]
